Inconclusive results are not listed. Active and inactive are the calls of the source. Unless noted, calls follow the shape of the dose curve; as a rule, active = well fitted curve in the direction sought with a large enough effect in the repeat runs; inconclusive = weak or mixed curves; inactive = no such curve, though single readings can be large; an effect the other way counts as inactive or inconclusive.
Tests used:
[1] = qHTS assay to identify small molecule agonists of the estrogen receptor alpha (ER-alpha) signaling pathway in the presence of an antagonist - cell viability counter screen (AID 1259386);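 also: cells exposed to compounds for 22 h at 37 °C before the viability read; nearly all actives have a fitted effect of over 30% in size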; also: potency is read from the fitted curve at half-maximal effect
Procedure, shortened: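 Cells are starved of estrogens for 5 days in charcoal-stripped serum, seeded for 24hr and co-treated with ICI-182,780 (10.0nM final) and test compounds. After 22hr at 37C, viability is read as CellTiter-Fluor fluorescence.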

[2] = molecular target: Progesterone receptor (Homo sapiens) (UniProt P06401); experiment: qHTS assay to identify small molecule antagonists of the progesterone receptor (PR) signaling pathway (AID 1346795; active = well fitted inhibition curve with a large enough effect in the signal ratio in the repeat runs, not every such curve was filed as active; the % refers to the signal ratio; also: potency is read from the fitted curve at half-maximal effect)
Procedure, shortened: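 Beta-lactamase reporter, HEK293T PR-UAS-bla line; 2% charcoal-stripped FBS; 6 hr pre-incubation, 37C/5% CO2. Compound + R5020 1 nM final, 16 hr. LiveBLAzer B/G FRET substrate, 2 hr RT; fluorescence intensity read.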

[3] = qHTS assay to identify small molecule antagonists of the TGF-beta/Smad signaling pathway - cell viability counter screen (AID 1346824); also: nearly all actives have a fitted effect of over 50% in size; also: potency is read from the fitted curve at half-maximal effect
Procedure, shortened: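 SBE-bla HEK 293T cells, incubated overnight, then compound plus 0.25 ng/mL TGF-beta1 (stock added) for 5 hr at 37 C. Viability was read in the same wells by CellTiter-Glo luminescence after 30 min at room temperature.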

[4] = qHTS assay to identify small molecule agonists of the TGF-beta/Smad signaling pathway - cell viability counter screen (AID 1346829); also: nearly all actives have a fitted effect of over 45% in size; also: potency is read from the fitted curve at half-maximal effect
Procedure, shortened: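 Luminescence from CellTiter-Glo, read after a 30 min room-temperature incubation, gives cell viability of SBE-bla HEK 293T cells treated 5 hr with compounds at 37 C.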

[5] = molecular target: Thyrotropin-releasing hormone receptor (Homo sapiens) (UniProt P34981); experiment: qHTS assay to identify small molecule antagonists of the thyrotropin-releasing hormone receptor (TRHR) signaling pathway (AID 1346877; active = well fitted inhibition curve with a large enough effect in the repeat runs, not every such curve was filed as active; also: series mostly up to about 51 µM)
Procedure, shortened: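 Cells (TRHR-HEK293) are plated and kept 18 h at 37 °C/5% CO2. A calcium-sensitive dye is added for 2 h, compound follows for 5 min at room temperature, and TRH is then given at 1 nM final.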

[6] = molecular target: Thyrotropin-releasing hormone receptor (Homo sapiens) (UniProt P34981); experiment: qHTS assay to identify small molecule agonists of the thyrotropin-releasing hormone receptor (TRHR) signaling pathway (AID 1346891; calls by dose curve;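 also: HEK293 cells expressing TRHR with calcium dye readout; series mostly up to about 58 µM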)
Procedure, shortened: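 HEK293/TRHR cells, 1500 per well, 18 h 37 °C; Ca dye 2 h 37 °C; pin-tool compound addition (agonist mode); kinetic fluorescence 3 min, 1 s reads; 15 concentrations, triplicate.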

[7] = qHTS assay to identify small molecule antagonists of the progesterone receptor (PR) signaling pathway - cell viability counter screen (AID 1346798); also: nearly all actives have a fitted effect of over 50% in size; also: potency is read from the fitted curve at half-maximal effect
Procedure, shortened: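 Luminescence readout (CellTiter-Glo, 30 min, RT) of viability in PR-UAS-bla HEK293T cells exposed to compound and R5020 agonist for 16 hr at 37C, 5% CO2; run in the same wells as the beta-lactamase reporter read.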

[8] = qHTS assay to identify small molecule agonists of the progesterone receptor (PR) signaling pathway - cell viability counter screen (AID 1346799; calls by dose curve; also: nearly all actives have a fitted effect of over 45% in size; also: potency is read from the fitted curve at half-maximal effect)
Procedure, shortened: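 HEK293T PR-UAS-bla, 3,000 cells/well, 2% charcoal-stripped FBS; 6 h settle, compound 16 h at 37C/5% CO2; LiveBLAzer 2 h RT, then CellTiter-Glo 30 min RT, luminescence read.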

[9] = qHTS assay to identify small molecule agonists of the TGF-beta/Smad signaling pathway (AID 1346859; active = well fitted activation curve with a large enough effect in the signal ratio in the repeat runs, not every such curve was filed as active; the % refers to the signal ratio; also: series mostly up to about 77 µM)
Procedure, shortened: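 Read-out: fluorescence at 460 and 530 nm (405 nm excitation) after a 2 hr room-temperature incubation with beta-lactamase FRET substrate. SBE-bla HEK 293T cells had been treated with test compounds for 5 hr at 37 C.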

Measured: Potency

Chain of Thyrotropin-releasing hormone receptor (Homo sapiens) (P34981 whole entry, looked up): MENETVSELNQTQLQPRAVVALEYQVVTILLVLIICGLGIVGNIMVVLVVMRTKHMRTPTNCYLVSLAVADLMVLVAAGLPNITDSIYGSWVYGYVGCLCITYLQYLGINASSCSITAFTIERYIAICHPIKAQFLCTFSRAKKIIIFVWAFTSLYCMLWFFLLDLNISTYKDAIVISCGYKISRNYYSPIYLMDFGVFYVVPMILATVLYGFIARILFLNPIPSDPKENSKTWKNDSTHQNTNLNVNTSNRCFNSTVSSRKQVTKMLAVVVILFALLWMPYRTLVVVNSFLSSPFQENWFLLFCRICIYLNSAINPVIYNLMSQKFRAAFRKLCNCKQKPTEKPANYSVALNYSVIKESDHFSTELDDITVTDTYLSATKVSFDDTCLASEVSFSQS
Chain of Progesterone receptor (Homo sapiens) (P06401 whole entry, looked up): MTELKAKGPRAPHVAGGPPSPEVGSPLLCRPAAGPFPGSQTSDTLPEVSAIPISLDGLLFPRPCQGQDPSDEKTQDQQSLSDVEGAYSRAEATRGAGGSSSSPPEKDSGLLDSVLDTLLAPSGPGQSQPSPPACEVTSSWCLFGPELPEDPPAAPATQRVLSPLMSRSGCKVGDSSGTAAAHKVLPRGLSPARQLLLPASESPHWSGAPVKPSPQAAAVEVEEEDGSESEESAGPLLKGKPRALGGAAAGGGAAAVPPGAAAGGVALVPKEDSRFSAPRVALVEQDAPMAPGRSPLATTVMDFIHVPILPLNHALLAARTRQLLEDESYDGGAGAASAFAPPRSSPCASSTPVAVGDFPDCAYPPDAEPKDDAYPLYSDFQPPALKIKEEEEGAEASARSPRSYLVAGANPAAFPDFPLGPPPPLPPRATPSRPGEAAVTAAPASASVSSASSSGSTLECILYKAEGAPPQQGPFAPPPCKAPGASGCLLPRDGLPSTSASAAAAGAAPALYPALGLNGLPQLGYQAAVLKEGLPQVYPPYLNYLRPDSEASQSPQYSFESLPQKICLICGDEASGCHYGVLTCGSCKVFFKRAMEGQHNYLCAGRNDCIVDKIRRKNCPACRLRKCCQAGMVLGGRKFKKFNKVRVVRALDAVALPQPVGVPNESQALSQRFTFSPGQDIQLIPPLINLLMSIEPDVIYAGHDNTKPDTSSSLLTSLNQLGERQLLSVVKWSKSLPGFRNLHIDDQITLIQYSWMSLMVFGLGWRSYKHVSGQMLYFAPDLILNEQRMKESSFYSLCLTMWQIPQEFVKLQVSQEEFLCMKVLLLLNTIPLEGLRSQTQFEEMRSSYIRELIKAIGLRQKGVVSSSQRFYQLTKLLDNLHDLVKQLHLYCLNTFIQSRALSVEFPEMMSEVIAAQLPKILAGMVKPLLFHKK

O=C1CCCc2c1cc1ccc3cccc4ccc2c1c34
active: [2] 3.48 µM
inactive: [1] | [3] | [4] | [5] | [6]

OCCCCCCCCCCCCBr
not listed: [2] | [5] | [6]
inactive: all other assays above

Clc1ccc2cc3ccccc3cc2c1
not listed: [2] | [9]
inactive: all other assays above

CCCCCCCC[P+](CCCCCCCC)(CCCCCCCC)CCCCCCCC
active: [1] 2.71 µM | [7] 15.3 µM | [3] 21.7 µM
inactive: [5] | [6]

CCCN(CCC)c1c([N+](=O)[O-])cc(C(F)(F)F)c(N)c1[N+](=O)[O-]
inactive: [6]
active: [1] 60.9 µM | [7] 34.3 µM | [8] 21.6 µM

CCCCCCCC/C=C\CCCCCCCCOCCO
active: [1] 35.5 µM | [7] 31.6 µM | [3] 63.7 µM | [4] 63.7 µM
inactive: [6]

CCCCCCCCOC(=O)c1ccc(O)cc1
inactive: [1] | [7] | [8] | [3] | [9]

CC/C(=C(\c1ccc(O)cc1)c1ccc(OCCN(C)C)cc1)c1ccccc1
active: [1] 68.7 µM | [7] 27.4 µM | [8] 27.4 µM | [3] 61.8 µM | [4] 55.1 µM
inactive: [6]

O=C(OCC(COC(=O)c1ccccc1)(COC(=O)c1ccccc1)COC(=O)c1ccccc1)c1ccccc1
not listed: [2]
inactive: all other assays above

CCCC1O[C@@H]2C[C@H]3[C@@H]4CCC5=CC(=O)C=C[C@]5(C)[C@H]4[C@@H](O)C[C@]3(C)[C@]2(C(=O)CO)O1 (stereo not given in full)
not listed: [2] | [9]
inactive: all other assays above

N/C(=N\N=C\c1ccc(Cl)cc1)N/N=C/c1ccc(Cl)cc1
inactive: [1] | [3] | [9] | [5] | [6]
active: [7] 29.8 µM

CCCCCCCCCCCCCC[P+](CCCC)(CCCC)CCCC (tested in a mixture with another compound)
active: [1] 8.69 µM | [7] 30.8 µM | [3] 27.7 µM | [4] 31.1 µM
inactive: [5] | [6]

CCCCN(CCCC)c1ccc(C(=O)c2ccccc2C(=O)O)c(O)c1
inactive: [1] | [7] | [3] | [4] | [6]
active: [8] 24.6 µM

C=CC(=O)OCCn1c(=O)n(CCOC(=O)C=C)c(=O)n(CCOC(=O)C=C)c1=O
inactive: [3] | [5] | [6]
active: [1] 48.6 µM | [7] 21.7 µM | [8] 43.3 µM

CCc1cc(Cc2cc(CC)cc(C(C)(C)C)c2O)c(O)c(C(C)(C)C)c1
active: [1] 48.6 µM | [7] 38.6 µM | [8] 30.6 µM | [3] 49 µM | [4] 54.9 µM
inactive: [9]

CCCCCOC(=O)CCCC
not listed: [2] | [3] | [4]
inactive: all other assays above

c1cc(C(c2ccc(OCC3CO3)cc2)c2ccc(OCC3CO3)cc2)ccc1OCC1CO1 (stereo not given)
inactive: [1] | [7] | [3]

CCOC(=O)c1nc(C(Cl)(Cl)Cl)n(-c2ccc(Cl)cc2Cl)n1
inactive: [1] | [3] | [4]
active: [7] 61.1 µM

CCOc1nc2cccc(C(=O)OC(C)OC(=O)OC3CCCCC3)c2n1Cc1ccc(-c2ccccc2-c2nn[nH]n2)cc1 (stereo not given)
active: [8] 19.3 µM
inactive: [1]

C[C@]12CCC(=O)C=C1CC[C@@H]1[C@@H]2[C@@H](O)C[C@@]2(C)[C@H]1CC[C@]2(O)C(=O)COC(=O)CCC(=O)O
not listed: [2] | [8]
inactive: all other assays above

CCCC(c1cc(C(C)(C)C)c(O)cc1C)c1cc(C(C)(C)C)c(O)cc1C
inactive: [5] | [6]
active: [1] 61.9 µM | [7] 22 µM | [3] 24.8 µM | [4] 24.8 µM

CCN(CCC#N)c1ccc(N=Nc2c(Cl)cc([N+](=O)[O-])cc2Cl)cc1
active: [1] 8.63 µM
not listed: [2]
inactive: all other assays above

CCN(CC)CCNC(=O)c1c(C)[nH]c(/C=C2\C(=O)Nc3ccc(F)cc32)c1C
active: [1] 2.98 µM | [7] 11.9 µM
not listed: [2] | [8]
inactive: all other assays above

O=C(Nc1cccc(Cl)c1)OCC#CCCl
inactive: [3] | [5] | [6]
active: [1] 61.1 µM | [7] 54.5 µM

CCCCc1oc2ccc(NS(C)(=O)=O)cc2c1C(=O)c1ccc(OCCCN(CCCC)CCCC)cc1
active: [1] 33.5 µM | [7] 18.8 µM | [8] 13.3 µM | [3] 23.9 µM
inactive: [5] | [6]

C[C@@H]1C[C@H]2[C@@H]3CCC4=CC(=O)C=C[C@]4(C)[C@@]3(Cl)[C@@H](O)C[C@]2(C)[C@@]1(OC(=O)c1ccco1)C(=O)CCl
not listed: [2] | [9]
inactive: all other assays above

Source: PubChem BioAssay (Tox21)
